This is an account of results in PubChem BioAssay AID589 (National Center for Advancing Translational Sciences (NCATS), 2007).

Out of some 59,000 compounds screened, about 6,200 (11%) were called active. Inconclusive results (about 9%) are left out. Rule as the data show it: active = max dye-equivalent concentration above about 10 nM; inconclusive = mostly about 1.1 nM to 9.6 nM; inactive = weaker than that. This excerpt belongs to a sample that is enriched for actives.

The assay can be described thus: qHTS Assay for Spectroscopic Profiling in 4-MU Spectral Region. To be noted: compound autofluorescence, 340/450 nm, 4-MU equivalents; hits give high values. Put shortly:
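Compounds in 100 mM Tris, pH 8.0, incubated 15 min at room temperature, then fluorescence read at 340 nm excitation/450 nm emission. Signal converted to 4-MU dye-equivalent concentration using an on-plate six-point 4-MU standard curve.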
(In general: In qHTS, concentration-response curves come from the screen itself.)
With `Cc1ccc(F)cc1NC(=O)c1cccc(N(C)C)c1`, the max dye-equivalent concentration result was “inactive”.

As to `C=CCn1c(N)c(C(=O)OCC(C)C)c2nc3ccccc3nc21`, the max dye-equivalent concentration is 3300 nM (active). As for `COc1ccc(Cl)cc1NC(=O)C1CC(=O)N(c2ccc(F)cc2)C1` (stereo unspecified), the entry is “inactive”; as for `CCOC(=O)C1CCCN(C(=O)c2cncc(Br)c2)C1` (stereo unspecified), “inactive”. The value for `O=C(COC(=O)C12CC3CC(CC(C3)C1)C2)NCc1ccco1` was 23 nM (active); that for `CCOc1cccc(-n2nnnc2-c2ccc(OC)cc2)c1` was “inactive”. As for `O=C(c1c(Cl)nc2sccn12)N1CCCc2ccccc21`, the entry is “inactive”.

For `O=C(Nc1cnn(Cc2ccc(Cl)cc2)c1)C1CCCC1`, the max dye-equivalent concentration entry is “inactive”. As for `COCCCN1C(=O)c2ccc(C(=O)Nc3ccc(OC)cc3OC)cc2C1=O`, the entry is “inactive”. As for `CS(=O)(=O)N1CCCC(C(=O)N2CCOCC2)C1` (stereo unspecified), the entry is “inactive”. On to `CCc1nnc(NC(=O)CSc2nnc(Cc3ccccc3)n2-c2ccc(OC)cc2)s1`, for which the max dye-equivalent concentration entry was “inactive”. As for `C[C@H](NC(=O)NCCc1ccccc1)C(=O)O`, the entry is “inactive”.

As for `COC(=O)c1cnn2c(C(F)(F)F)cc(-c3ccco3)nc12`, the max dye-equivalent concentration was 970 nM (active). The value for `O=C(Nc1ccon1)c1sc2ccccc2c1Cl` was “inactive”. `C=CCSC1=C(C#N)C(c2cc(Br)c(O)c(OC)c2)CC(=O)N1` (stereo unspecified): the max dye-equivalent concentration entry was “inactive”.

For `CCOc1ccccc1N(CC(=O)NC1CCCCC1)C(=O)CCCC(=O)Nc1ccccn1`, the max dye-equivalent concentration result is “inactive”. As for `O=C(NCc1ccccn1)c1cnc2sccn2c1=O`, the entry is “inactive”; as for `Cn1nnc2cc(C(=O)NCCC3=CCCCC3)ccc21`, “inactive”; as for `CC(=O)N1CCC2(CCCN(c3ncccn3)C2)CC1`, “inactive”. As for `c1ccc(-c2nnc3n2NC(c2ccc4c(c2)OCO4)S3)cc1` (stereo unspecified), the entry is “inactive”; as for `Cc1occc1C(=O)Nc1cccc(Cn2cccn2)c1`, “inactive”; as for `O=C(NCCSc1ccccc1)c1ccco1`, “inactive”. For `Cc1noc(C)c1CSc1nnc2ccc3ccccc3n12`, the max dye-equivalent concentration result was “inactive”. The value for `CCCCCCn1c(CN2CCCC(C)C2)nc2c1c(=O)n(C)c(=O)n2C` (stereo unspecified) was “inactive”; that for `CN1[C@H]2CC(OC(=O)[C@@H](CO)c3ccccc3)C[C@H]1[C@H]1O[C@H]12` (stereo partly specified) was “inactive”.

Consider `O=C(OC(C(=O)NC1CCCC1)c1ccc(F)cc1)c1ccno1` (stereo unspecified), for which the max dye-equivalent concentration entry is “inactive”. The value for `CCCCNC(=O)CSc1nnc(-c2ccco2)n1C` was “inactive”; that for `COC(=O)COc1ccc(S(=O)(=O)Nc2ccc(NC(C)=O)cc2)cc1` was “inactive”. As for `COc1ccc2[nH]cc(CCNc3cc(-c4ccccc4CN(C)C)ncn3)c2c1`, the entry is “inactive”; as for `Cc1ccc(-n2nc3cc(Cl)c(NC(=O)c4ccco4)cc3n2)cc1`, 54 nM (active); as for `O=C1C2(c3ccccc3)CN(CCCO)CC1(c1ccccc1)CN(CCCO)C2`, “inactive”.

On to `COc1ccc(CSc2nc(N3CCOCC3)c3c(c2C#N)CC(C)(C)OC3)cc1`, for which the max dye-equivalent concentration is 30 nM (active). For the compound `O=C(CS(=O)(=O)Cc1ccccc1)NCC1CCCO1` (stereo unspecified), the max dye-equivalent concentration entry is “inactive”. The value for `O=C(NCCc1ccc2c(c1)OCCO2)c1cc2ccccc2o1` was “inactive”; that for `COc1ccc2c(c1OC)C(=O)OC2c1c(O)nc(SC)n(-c2ccccc2)c1=O` (stereo unspecified) was “inactive”. The value for `CCOC(=O)c1ccc(NC(=O)CSc2ncccn2)cc1` was “inactive”. Take `CC(C(=O)Nc1ccccc1-c1ccccc1)N1CCOCC1` (stereo unspecified): the max dye-equivalent concentration entry was “inactive”. As for `CCOC(=O)N1CCN(C(=O)c2cc3c(ccc4ccccc43)oc2=O)CC1`, the figure is 1500 nM (active). In the case of `Cc1cc2c(cc1C)NC1=C(N2)O[C@H](c2c[nH]c3ccc(COc4ccccc4)cc23)C1=O`, the max dye-equivalent concentration entry was “inactive”. The value for `O=C(OCC(=O)N1CCN(C(=O)c2ccco2)CC1)c1ccccc1Cc1ccccc1` was “inactive”.

Take `COCCCn1c2nc3ccccc3nc2c2c(=O)n(Cc3ccc(Cl)cc3)c(C)nc21`: the max dye-equivalent concentration is 320 nM (active). As for `COC(=O)[C@H](CCSC)NC(=O)Nc1ccc(OC)cc1`, the entry is “inactive”; as for `Oc1ccccc1CNCc1ccccc1O`, “inactive”; as for `CCN(Cc1ccncc1)C(=O)c1cccc(S(=O)(=O)N2CCOCC2)c1`, “inactive”.

With `CCc1nnc(NC(=O)c2c(O)c3c([nH]c2=O)CCCC3)s1`, the max dye-equivalent concentration result was “inactive”. In the case of `NCCNCC1CCNCC1`, the max dye-equivalent concentration result is “inactive”.

On to `Cc1noc(C)c1-c1nccc(N2CCOCC2)n1`, for which the max dye-equivalent concentration result was “inactive”. For `CC(C)CNC(=O)C1CCCN(S(=O)(=O)c2ccc(-n3cnnn3)cc2)C1` (stereo unspecified), the max dye-equivalent concentration result was “inactive”. As for `COc1ccc(OC)c(C2N(c3ccccn3)C(=O)C3CCCN32)c1` (stereo unspecified), the entry is “inactive”; as for `COc1ccc(CCn2c(NCCCN3CCOCC3)nc3c2c(=O)[nH]c(=O)n3C)cc1`, “inactive”; as for `CCOc1cc(-c2noc(CCC(=O)N3CCOCC3)n2)ccc1OC`, “inactive”.

Take `OCCN1CCN(CC/C=C2\c3ccccc3Sc3ccc(C(F)(F)F)cc32)CC1`: the max dye-equivalent concentration result was “inactive”. As for `CN(C)C(=O)/N=N\C(=O)N(C)C`, the entry is “inactive”; as for `CC(=O)OC(C)C[N+](C)(C)C` (stereo unspecified), 500 nM (active). The value for `CSc1nsc(SC)c1NC(=O)OC1CCCCC1` was “inactive”.

Take `c1ccc(CCn2nnnc2CN2CCN(C3CCCC3)CC2)cc1`: the max dye-equivalent concentration result is “inactive”. Regarding `COC(=O)[C@@H]1[C@H]2C[C@H]3c4[nH]c5cc(OC)ccc5c4CCN3C[C@@H]2C[C@@H](OC(=O)c2cc(OC)c(OC)c(OC)c2)[C@@H]1OC`, the max dye-equivalent concentration result is “inactive”. As for `CCc1ccc(Nc2ncc3c(n2)CC(c2ccco2)CC3=O)cc1` (stereo unspecified), the figure is 38 nM (active); as for `Cc1ccc(C(=O)Nc2ccccc2C(=O)NC2CCCCC2)cc1S(=O)(=O)N1CCOCC1`, “inactive”. For the compound `CCOC(=O)C1(Cc2ccc(O)cc2)NC(c2ccccc2F)C2C(=O)N(C)C(=O)C21` (stereo unspecified), the max dye-equivalent concentration entry was “inactive”. The value for `CCc1nc(N2CCN(c3nc(C)cc(C)n3)CC2)c2oc3ccccc3c2n1` was “inactive”. As for `O=C(Cn1cc(C(=O)c2cccs2)c2ccccc21)NCc1cccs1`, the figure is 29 nM (active). The value for `Nn1c(SCC(=O)NC(=O)NC2CCCC2)nnc1-c1ccccc1F` was “inactive”; that for `COc1ccc2nc(N3CCCC(O)C3)c(C#N)cc2c1` (stereo unspecified) was 170 nM (active).

In the case of `Cc1ccccc1NC(=O)CNc1ccccc1N1CCCCC1`, the max dye-equivalent concentration result was “inactive”. The value for `CC(Sc1nc2ccccc2c(=O)n1Cc1ccco1)C(=O)c1ccccc1` (stereo unspecified) was “inactive”. On to `CCC(=O)Nc1nc2ccccc2n1Cc1ccccc1C`, for which the max dye-equivalent concentration entry was “inactive”. Regarding `COc1ccccc1NC(=O)CSc1nc2sc(C)c(C)c2c(=O)n1Cc1ccco1`, the max dye-equivalent concentration result was “inactive”. In the case of `Cc1ccc(C(=O)NCC2CCCO2)o1` (stereo unspecified), the max dye-equivalent concentration entry is “inactive”. On to `Cc1cnc(CNc2nc(-c3cccnc3)nc3ccccc23)cn1`, for which the max dye-equivalent concentration entry was “inactive”. The value for `C[C@@H]1C[C@H]2[C@@H]3C[C@H](F)C4=CC(=O)C=C[C@@]4(C)[C@]3(F)[C@H](O)C[C@]2(C)[C@@]1(O)C(=O)CO` was “inactive”; that for `CCCCNc1nc2ccccc2nc1NS(=O)(=O)c1cccs1` was 45 nM (active).

In the case of `O=C(c1csnn1)N1CCC2(CC1)CN(c1ncccn1)C2`, the max dye-equivalent concentration result was “inactive”. As for `CC(C)(C)c1cc(CN2CCN(CCC#N)CC2)cc(C(C)(C)C)c1O`, the entry is “inactive”; as for `O=C(Nc1cccc(-c2nnc(-c3ccccc3)o2)c1)C1CCCO1` (stereo unspecified), “inactive”. For the compound `COc1ccc(CNC2CCCCC2)cc1`, the max dye-equivalent concentration result was “inactive”.

Turning to `COCCNc1ncnc2ccc(-c3cccnc3)cc12`, the max dye-equivalent concentration result was “inactive”. The value for `CCCN(CCC)CCNC(=O)c1cc2c(C)nc3ccccc3c2o1` was 17 nM (active).

`S=c1[nH]nc(SCc2ccccc2Cl)c2[nH]cnc12`: the max dye-equivalent concentration entry was “inactive”.

On to `O=c1c2cc3c(=O)n(CC4CCCO4)c(=O)c3cc2c(=O)n1CC1CCCO1` (stereo unspecified), for which the max dye-equivalent concentration entry is “inactive”. As for `CC(C(=O)N1CCOCC1)N1c2cccc3cccc(c23)S1(=O)=O` (stereo unspecified), the figure is 74 nM (active); as for `CN1CCCC(OC(=O)COc2ccc(Br)cc2)C1` (stereo unspecified), “inactive”. As for `CC(C)CC(=O)N=C1SC2CS(=O)(=O)CC2N1CCc1ccccc1` (stereo unspecified), the entry is “inactive”; as for `Cc1cc(N2CCCCC2)nc2ccc(Cc3ccc4nc(N5CCCCC5)cc(C)c4c3)cc12`, 45 nM (active); as for `COc1cc2c(cc1OC)C(c1ccncc1)CC(=O)N2` (stereo unspecified), “inactive”. The value for `Cc1cccc(-n2ncc3c(N4CCc5ccccc54)ncnc32)c1` was 18 nM (active); that for `O=C(NCc1ccco1)c1nc(-c2ccccc2)n(-c2ccccc2)n1` was “inactive”. As for `CN(C)C(=O)c1ccc(-c2cncnc2Nc2ccccc2)cc1`, the max dye-equivalent concentration entry is “inactive”.

Take `COCCNC(=O)c1snc2ccc(Cl)cc12`: the max dye-equivalent concentration was 49 nM (active). The value for `COc1ccc2oc(=O)c(C(=O)N3CCN(c4ccccc4F)CC3)cc2c1` was 39 nM (active); that for `Cn1nc(-c2ccc(N3CCOCC3)c(NC(=O)c3ccccc3)c2)c2ccccc2c1=O` was “inactive”; that for `Cc1nn(-c2ccccc2)c2[nH]c(C(F)(F)F)cc(=O)c12` was “inactive”. Consider `Cc1cc(C)c(C(=O)CN2C(=O)CCC2=O)cc1C`, for which the max dye-equivalent concentration result is “inactive”. As for `Cc1ccc(C(C)C)c(OCc2nnc(SCC(=O)Nc3nccs3)n2C)c1`, the entry is “inactive”; as for `CSCCC(NS(=O)(=O)/C=C/c1ccccc1)C(=O)N1CCC(C)CC1` (stereo unspecified), “inactive”. `CC(=O)Nc1nonc1-c1nc2ccccc2n1Cc1ccccn1`: the max dye-equivalent concentration entry was “inactive”. The value for `CC(C)OCCCNc1ncnc2c1[nH]c1ccc(F)cc12` was 12 nM (active); that for `O=C(NCCC1=CCCCC1)C1CCN(Cc2cnn(-c3ccccc3)c2-n2cccc2)CC1` was “inactive”. The value for `CCN(CC)c1ccc(C(=O)OCC(=O)c2ccco2)cc1` was “inactive”. The value for `COc1ccccc1-n1cnc2cc(C(=O)NCC3CCCO3)ccc21` (stereo unspecified) was “inactive”; that for `Cc1ccc(OCC(=O)Nc2ccc(-c3nc4ncccc4o3)cc2)cc1` was 25 nM (active). With `O=C(O)c1ccc(NC(=O)c2cccs2)cc1`, the max dye-equivalent concentration entry is “inactive”. As for `CCOC(=O)N1CCN(Cc2oc(CO)cc(=O)c2O)CC1`, the entry is “inactive”. The value for `c1ccc2c(CNn3cnnc3)cccc2c1` was “inactive”.

On to `C=CCn1c(COc2ccccc2)nnc1SCC(=O)NCC(=O)OCC`, for which the max dye-equivalent concentration result was “inactive”.

In the case of `Oc1c(CN2CCOCC2)ccc(CN2CCOCC2)c1O`, the max dye-equivalent concentration result was “inactive”.
